Measurements as given in PubChem BioAssay (NCI).
The panel holds about 79,000 compounds, 15% with a hit somewhere; the sample as a whole holds those more often. Activity calls are given as the source filed them. Cut-off read from the data, not from the text of the source: active = growth inhibition above about 70%; inactive = the rest.

Experiments:
[1] = NCI Yeast Anticancer Drug Screen. Data for the rad52 strain (AID 147);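 note: 0% = growth of vehicle-treated control cultures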; conditions: S. cerevisiae rad52 mutant growth inhibition, active compounds read high
Procedure, shortened: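 Here a repair-compromised yeast strain receives each compound; its growth is then quantified and normalised to vehicle-only controls.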

[2] = NCI Yeast Anticancer Drug Screen. Data for the wt1 strain (AID 149);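 note: 0% = growth of vehicle-treated wt1 cultures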; conditions: S. cerevisiae wt1 strain (SPY 50644) growth inhibition, active compounds read high
Procedure, shortened: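 Growth inhibition read against vehicle controls after compound exposure of the wt1 yeast strain.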

[3] = NCI Yeast Anticancer Drug Screen. Data for the rad50EPP+ strain (AID 151);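 note: 0% = growth of vehicle-treated control cultures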; conditions: S. cerevisiae rad50 mutant strain, active compounds read high
Procedure, shortened: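 Read-out is yeast growth inhibition relative to vehicle; cells used were the rad50EPP+ strain.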

[4] = NCI Yeast Anticancer Drug Screen. Data for the mgt1 strain (AID 153); conditions: S. cerevisiae mgt1 mutant growth inhibition, active compounds read high
Procedure, shortened: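 Measured: inhibition of mgt1 yeast growth by compound, normalized to vehicle-treated cultures.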

[5] = NCI Yeast Anticancer Drug Screen. Data for the rad50 strain (AID 155);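 note: 0% = growth of vehicle-only cultures of the same strain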; conditions: S. cerevisiae rad50 strain growth inhibition, active compounds read high
Procedure, shortened: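 Readout: growth inhibition relative to vehicle-treated cultures. Compound exposure was carried out in a genetically defined yeast strain deficient in DNA damage repair.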

[6] = NCI Yeast Anticancer Drug Screen. Data for the mec2-1 strain (AID 157); conditions: S. cerevisiae mec2-1 strain, active compounds read high
Procedure, shortened: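 Using mec2-1 yeast: add compound, measure growth, express inhibition versus vehicle-treated cultures.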

[7] = NCI Yeast Anticancer Drug Screen. Data for the rad14 strain (AID 159);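 note: 0% = growth of vehicle-treated control cultures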; conditions: S. cerevisiae rad14 strain growth inhibition, active compounds read high
Procedure, shortened: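 Growth inhibition vs vehicle controls; genetically altered yeast strain (DNA damage repair defect) treated with test compounds.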

[8] = NCI Yeast Anticancer Drug Screen. Data for the sgs1 mgt1 strain (AID 161);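 note: 0% = growth of cultures given vehicle only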; conditions: S. cerevisiae sgs1 mgt1 strain, active compounds read high
Procedure, shortened: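 Compounds are added to genetically altered yeast, and growth is compared with cultures given vehicle alone to give percent inhibition.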

[9] = NCI Yeast Anticancer Drug Screen. Data for the CLN2oe strain (AID 163);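 note: 0% = growth of vehicle-only control cultures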; conditions: S. cerevisiae CLN2oe strain, active compounds read high
Procedure, shortened: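 Whole-cell yeast growth assay. A strain engineered for altered cell-cycle control received compound, and inhibition relative to vehicle-treated cultures was recorded.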

[10] = NCI Yeast Anticancer Drug Screen. Data for the cln2 rad14 strain (AID 165);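 note: 0% = growth equal to vehicle treated cultures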; conditions: S. cerevisiae cln2 rad14 strain, active compounds read high
Procedure, shortened: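 Yeast strain cln2 rad14, bearing defects in cell cycle control and DNA repair, serves as the test system; values reflect growth inhibition compared with vehicle.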

[11] = NCI Yeast Anticancer Drug Screen. Data for the wt2 strain (AID 169);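 note: 0% = growth of vehicle-treated yeast cultures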; conditions: S. cerevisiae wt2 strain growth inhibition, active compounds read high
Procedure, shortened: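 Treated yeast vs. vehicle-treated yeast: growth inhibition determined.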

[12] = NCI Yeast Anticancer Drug Screen. Data for the mlh1 strain (AID 171);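 note: 0% = growth of vehicle-treated control cultures of the same strain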; conditions: S. cerevisiae mlh1 strain growth inhibition, active compounds read high
Procedure, shortened: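 A yeast strain with a defined genetic lesion serves as the test organism. Cultures receive compound or vehicle, and growth is measured.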

[13] = NCI Yeast Anticancer Drug Screen. Data for the sgs1 strain (AID 173);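 note: 0% = growth of vehicle-only control cultures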; conditions: S. cerevisiae sgs1 mutant, active compounds read high
Procedure, shortened: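 A genetically defined yeast mutant is incubated with the test compound, and its growth is compared to that of the same strain given vehicle.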

[14] = NCI Yeast Anticancer Drug Screen. Data for the mlh1 rad18 strain (AID 175); conditions: S. cerevisiae mlh1 rad18 strain growth inhibition, active compounds read high
Procedure, shortened: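 Steps: expose repair-defective yeast to compound; measure growth; express inhibition against vehicle-treated controls.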

[15] = NCI Yeast Anticancer Drug Screen. Data for the rad18 strain (AID 177); conditions: S. cerevisiae rad18 mutant growth inhibition, active compounds read high
Procedure, shortened: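 Measured value is growth inhibition of a yeast strain bearing a DNA repair alteration, referenced to vehicle-treated cells.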

[16] = NCI Yeast Anticancer Drug Screen. Data for the bub3 strain (AID 167); conditions: S. cerevisiae bub3 mutant strain, active compounds read high
Procedure, shortened: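 Readout: yeast growth inhibition, expressed relative to vehicle-only wells. The test organism is a mutant strain from a panel with lesions in DNA repair or checkpoint genes.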

[17] = at 5.0 µM (retest, dose inferred, filed as 0.5)
[18] = at 50.0 µM (retest, dose inferred, filed as 5.0)

Measured: growth inhibition

CCCCCCNCCCNc1c2ccccc2nc2cccc([N+](=O)[O-])c12
inactive: [1]; at 1.2 µM 43% | [2]; at 1.2 µM -2% | [2]; at 3.7 µM 0% | [2]; at 11.0 µM 8% | [2]; at 33.0 µM 59% | [3]; at 1.2 µM -1% | [3]; at 3.7 µM 5% | [3]; at 11.0 µM 26% | [3]; at 33.0 µM 67% | [4]; at 1.2 µM -4% | [4]; at 3.7 µM -4% | [4]; at 11.0 µM 11% | [5]; at 1.2 µM 24% | [5]; at 3.7 µM 64% | [5]; [17] 69% | [6]; at 1.2 µM 4% | [6]; at 3.7 µM 40% | [6]; [17] 15% | [7]; at 1.2 µM 23% | [9]; at 1.2 µM -6% | [9]; at 3.7 µM -6% | [9]; at 11.0 µM -5% | [9]; at 33.0 µM 29% | [11]; at 1.2 µM -1% | [11]; at 3.7 µM 0% | [11]; at 11.0 µM 5% | [11]; at 33.0 µM 31% | [12]; at 1.2 µM 2% | [12]; at 3.7 µM 9% | [12]; at 11.0 µM 35% | [13]; at 1.2 µM 62%
active: [1]; at 3.7 µM 80% | [1]; at 11.0 µM 92% | [1]; at 33.0 µM 95% | [1]; at 100.0 µM 95% | [2]; at 100.0 µM 92% | [3]; at 100.0 µM 94% | [4]; at 33.0 µM 78% | [4]; at 100.0 µM 94% | [5]; at 11.0 µM 90% | [5]; at 33.0 µM 94% | [5]; [18] 98% | [5]; at 50.0 µM 83.3% | [5]; at 100.0 µM 96% | [6]; at 11.0 µM 94% | [6]; at 33.0 µM 97% | [6]; [18] 99% | [6]; at 50.0 µM 88.1% | [6]; at 100.0 µM 97% | [7]; at 3.7 µM 86% | [7]; at 11.0 µM 98% | [7]; at 33.0 µM 98% | [7]; at 100.0 µM 97% | [8]; [17] 84% | [8]; [18] 97% | [8]; at 50.0 µM 74.3% | [9]; at 100.0 µM 93% | [10]; [17] 80% | [10]; [18] 99% | [10]; at 50.0 µM 85.4% | [11]; at 100.0 µM 96% | [12]; at 33.0 µM 89% | [12]; at 100.0 µM 94% | [13]; at 3.7 µM 80% | [13]; at 11.0 µM 90% | [13]; at 33.0 µM 93% | [13]; at 100.0 µM 95% | [14]; [17] 76% | [14]; [18] 98% | [14]; at 50.0 µM 78.5% | [15]; at 1.2 µM 93% | [15]; at 3.7 µM 95% | [15]; at 11.0 µM 96% | [15]; at 33.0 µM 96% | [15]; at 100.0 µM 95%

Cc1ccc(Nc2n[nH]c(=S)s2)c(C)c1
active: [1]; at 100.0 µM 89% | [2]; at 100.0 µM 90% | [4]; at 100.0 µM 85% | [5]; at 100.0 µM 90% | [6]; at 100.0 µM 83% | [7]; at 100.0 µM 91% | [8]; at 50.0 µM 70.5% | [16]; [18] 71% | [16]; at 100.0 µM 84% | [11]; at 100.0 µM 91% | [12]; at 100.0 µM 89% | [13]; at 100.0 µM 93% | [15]; at 100.0 µM 93%
inactive: [1]; at 1.2 µM -42% | [1]; at 3.7 µM -28% | [1]; at 11.0 µM -33% | [1]; at 33.0 µM 2% | [2]; at 1.2 µM -16% | [2]; at 3.7 µM -3% | [2]; at 11.0 µM -10% | [2]; at 33.0 µM 18% | [3]; at 1.2 µM -45% | [3]; at 3.7 µM -33% | [3]; at 11.0 µM 23% | [3]; at 33.0 µM 56% | [3]; at 100.0 µM 51% | [4]; at 1.2 µM -52% | [4]; at 3.7 µM -56% | [4]; at 11.0 µM -21% | [4]; at 33.0 µM 58% | [5]; at 1.2 µM -11% | [5]; at 3.7 µM -15% | [5]; [17] 21% | [5]; at 11.0 µM 0% | [5]; at 33.0 µM 15% | [5]; [18] 18% | [5]; at 50.0 µM 56.3% | [6]; at 1.2 µM -44% | [6]; at 3.7 µM -45% | [6]; [17] -11% | [6]; at 11.0 µM -18% | [6]; at 33.0 µM -3% | [6]; [18] 8% | [6]; at 50.0 µM 14.8% | [7]; at 1.2 µM -45% | [7]; at 3.7 µM -33% | [7]; at 11.0 µM -41% | [7]; at 33.0 µM 37% | [8]; [17] -6% | [8]; [18] 44% | [10]; [17] 24% | [10]; [18] 49% | [10]; at 50.0 µM 48.1% | [16]; at 1.2 µM 3% | [16]; at 3.7 µM 10% | [16]; [17] 3% | [16]; at 11.0 µM 30% | [16]; at 33.0 µM 17% | [16]; at 50.0 µM 52.5% | [11]; at 1.2 µM -38% | [11]; at 3.7 µM -34% | [11]; at 11.0 µM -10% | [11]; at 33.0 µM 62% | [12]; at 1.2 µM -9% | [12]; at 3.7 µM 6% | [12]; at 11.0 µM 19% | [12]; at 33.0 µM 64% | [13]; at 1.2 µM -29% | [13]; at 3.7 µM -28% | [13]; at 11.0 µM 9% | [13]; at 33.0 µM 51% | [14]; [17] 1% | [14]; [18] 19% | [14]; at 50.0 µM 24.4% | [15]; at 1.2 µM -27% | [15]; at 3.7 µM -25% | [15]; at 11.0 µM -13% | [15]; at 33.0 µM 39%
